A selection: hits, their analogues and other compounds. The true share with any hit is near 12%.
G9a block = blocks human histone lysine methyltransferase G9a; G9a H3K9 monomethylation, AlphaScreen, 2 h; Potency, µM (top dose mostly 102 µM), without a hit: at the highest dose activity, negative = inhibition, hits mostly inhibitors; 350,000 tested, 8.8% active; AID 504332; note: potency is the fitted concentration of half-maximal effect; % is set by controls: 0 for no effect and ±100 for the full control effect; nearly all actives have a fitted effect of over 75% in size
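G9a (20 nM) was preincubated 15 min with compound, then reacted 2 h at room temperature with 500 nM biotin-H3K9 peptide and 20 µM SAM. Monomethyl-H3K9 detected by AlphaScreen using anti-H3K9me1 antibody.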
PLK1 PBD inh = PLK1 (human) polo-box domain binding inhibition. P53350. Plk1 PBD binding of FITC phosphopeptide, fluorescence polarization. Potency, µM, inactives show max response, negative = inhibition, hits mostly inhibitors. 360,000 tested, 2.8% active; note: potency is the fitted concentration of half-maximal effect; series mostly up to about 57 µM; % is set by controls: 0 for no effect and ±100 for the full control effect; nearly all actives have a fitted effect of over 65% in size
JMJD2A Tudor inh = inhibitors of human JMJD2A Tudor domain. 390,000 tested, 4.4% active. AID 504339. O75164. AlphaScreen JMJD2A-Tudor / H3K4me3 peptide binding. Potency, µM (top dose mostly 114 µM), without a hit: at the highest dose activity change, negative = inhibition, usual class: inhibitors; note: potency is the fitted concentration of half-maximal effect; % is set by controls: 0 for no effect and ±100 for the full control effect; nearly all actives have a fitted effect of over 50% in size
Target sequence (O75164 whole entry, looked up, the tested form may be a part): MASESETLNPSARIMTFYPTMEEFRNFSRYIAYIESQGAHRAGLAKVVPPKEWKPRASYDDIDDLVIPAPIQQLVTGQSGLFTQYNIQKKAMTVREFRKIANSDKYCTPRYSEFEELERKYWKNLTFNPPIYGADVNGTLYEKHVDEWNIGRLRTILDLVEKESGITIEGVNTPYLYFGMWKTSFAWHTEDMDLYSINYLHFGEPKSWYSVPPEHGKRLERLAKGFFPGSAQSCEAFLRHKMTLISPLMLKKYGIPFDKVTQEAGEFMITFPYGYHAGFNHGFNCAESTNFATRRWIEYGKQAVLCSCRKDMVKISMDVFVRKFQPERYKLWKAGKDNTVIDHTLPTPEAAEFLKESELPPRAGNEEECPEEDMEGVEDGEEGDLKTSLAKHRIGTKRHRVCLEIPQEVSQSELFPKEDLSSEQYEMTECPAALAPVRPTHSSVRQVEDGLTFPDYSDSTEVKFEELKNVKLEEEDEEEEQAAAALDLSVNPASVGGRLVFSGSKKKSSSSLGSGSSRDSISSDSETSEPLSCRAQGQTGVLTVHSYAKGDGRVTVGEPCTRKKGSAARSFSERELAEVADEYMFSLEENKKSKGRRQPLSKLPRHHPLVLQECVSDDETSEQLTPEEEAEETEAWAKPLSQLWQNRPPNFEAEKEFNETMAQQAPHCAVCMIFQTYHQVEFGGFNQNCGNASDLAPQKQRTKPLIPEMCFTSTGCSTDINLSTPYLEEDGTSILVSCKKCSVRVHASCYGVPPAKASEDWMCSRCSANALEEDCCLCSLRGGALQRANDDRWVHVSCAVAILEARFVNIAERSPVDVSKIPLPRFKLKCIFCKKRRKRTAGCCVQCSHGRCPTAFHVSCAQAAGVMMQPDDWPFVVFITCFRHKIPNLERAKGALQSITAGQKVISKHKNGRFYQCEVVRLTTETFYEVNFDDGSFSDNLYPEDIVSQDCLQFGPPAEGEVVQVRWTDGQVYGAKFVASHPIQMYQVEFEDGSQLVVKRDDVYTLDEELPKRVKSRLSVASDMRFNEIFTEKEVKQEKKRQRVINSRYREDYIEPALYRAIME
PI5P4K alpha inh = PI5P4K alpha (human) kinase inhibition; 330,000 tested, 1.2% active; P48426; PI5P4Kalpha enzyme, ADP-Glo luminescence, 60 min; stronger effect = lower value; max response, %; active = max response of -50% or lower; inconclusive = between -30% and -50%; inactive = -30% or higher; note: value at the top dose of about 77 µM; % is set by controls: 0 for no effect and ±100 for the full control effect
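Enzyme plus substrate dispensed, test compounds pinned in, then ATP (5 microM final) added. After 60 min at RT, ADP-Glo reagent 1 for 45 min and reagent 2 for 30 min preceded luminescence imaging.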
HP1b chromo inh = HP1-beta chromodomain-methylated histone interaction inhibition; AlphaScreen HP1-beta / biotin-H3K9me3 peptide binding; 390,000 tested, 0.56% active; Potency, µM (top dose mostly 114 µM), for the others: at the top dose activity change, negative = inhibition, actives largely listed as inhibitors; P83916; AID 540317; note: potency is the fitted concentration of half-maximal effect; nearly all actives have a fitted effect of over 70% in size
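HP1-beta protein (50 nM final) preincubated 30 min at room temperature with biotinylated H3(1-18)K9me3 peptide (50 nM) in PBS pH 7.4, 0.01% Tween-20, then compound added for 30 min. AlphaScreen streptavidin donor/nickel chelate acceptor beads (10 ug/mL final), 30 min dark, luminescence read.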
BAZ2B inh = inhibitors of human BAZ2B bromodomain. Q9UIF8. AlphaScreen BAZ2B-H3K14Ac peptide displacement. Potency, µM (titrated, usually from 114 µM), for inactives: top-dose activity change, negative = inhibition, hits mostly inhibitors. 360,000 tested, 4.4% active; note: potency is the fitted concentration of half-maximal effect; % is set by controls: 0 for no effect and ±100 for the full control effect; nearly all actives have a fitted effect of over 60% in size
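Complex of BAZ2B and biotin-H3K14Ac (50 nM apiece) forms over 30 min at RT, then faces library compounds up to 110 uM for another 30 min; AlphaScreen beads added, 20 min dark incubation, luminescence read.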
An asterisk follows results filed as active; ? = inconclusive; . = not tested or not shown; ! = a repeat was not active; [ ] = remark or other dose. Unless noted, calls come from the whole dose curve; as a rule, active = well fitted curve in the direction sought with a large enough effect; inconclusive = small, poorly fitted or top-dose-only effect, or another doubt; inactive = no such curve, though single readings can be large; an effect the other way counts as inactive or inconclusive.

SMILES	G9a block	PLK1 PBD inh	JMJD2A Tudor inh	PI5P4K alpha inh	HP1b chromo inh	BAZ2B inh
Cc1ccc(C(NC(=O)c2cccc(S(=O)(=O)N3CCN(C)CC3)c2)c2ccccc2)cc1 (stereo not drawn)	0%[2.33 µM]	5%	-25%	1	3%	-33%
COc1cc2c(cc1OC)C(COc1ccc3c(C)cc(=O)oc3c1)N(C(=O)Cc1ccccc1)CC2 (stereo not drawn)	22%[59 µM]	.	-2%	.	38%	0%
Cc1ccccc1C(=O)Nc1sc(C)c(C)c1C(=O)c1ccccc1	10µM*	21µM*	?	1	?	?
CCN1C(=O)/C(=C\C=C\c2ccccc2[N+](=O)[O-])SC1=S	10µM*	-2%	?	-3	?	.
Cc1cc2c(s1)c1cnn(Cc3ccccc3Cl)c(=O)c1n2C	.	.	-16%	.	.	.
CC1CCc2sc(C(=O)NNC(=S)NC3CC3)cc2C1 (stereo not drawn)	.	-8%	-9%	10	51%	-4%
CCN(CC)CCn1c(-c2ccccc2)csc1=Nc1ccccc1	2.2µM*	.	18µM*	.	?	50µM*
O=C(Nc1ccc2c(c1)OCCO2)c1cccnc1	-1%[59 µM]	?	89µM*	-5	30%	?
Cn1c(Cc2c[nH]c3ccccc23)n[nH]c1=S	?	-6%	5µM*	-5	-12%	7%
Cc1ccc(O)c(CN(C)Cc2cc(C)ccc2O)c1	.	1%	?	-6	-5%	.
O=C(NC(=S)Nc1ccc(N2CCOCC2)c(Cl)c1)c1cccs1	1%	-5%	?	-1	-5%	35µM*
Cc1ccc2[nH]c(C)c(CCNC(=O)C3CCCCC3C(=O)OCC(F)(F)F)c2c1 (stereo not drawn)	-43%[59 µM]	?	71µM*	-3	-21%	?
COC(=O)CC1C(=O)NCCN1C(=S)NC(=O)c1sc2ccccc2c1Cl (stereo not drawn)	?	19µM*	1%[11.4 µM]	-28	12%	?
Cc1ccc2nc(-c3cccc(N)c3)oc2c1	0%	0%	-10%	.	29%	-7%
Cc1ccc(CCN2CC(C(=O)NCCCN3CCC(C)CC3)CC2=O)cc1 (stereo not drawn)	11%[59 µM]	27µM*	?	0	-11%	7%
O=C(NCCOc1ccccc1F)C1CCC(=O)N(CCc2cccc(F)c2)C1 (stereo not drawn)	1%[0.0925 µM]	-12%	-12%	6	45%	-4%
CCCCCCN1C2=NCCN2c2ccccc21	?	-1%	-3%	-2	23%	-6%
COc1ccc(-c2ccc(CN3C(C(C)C)C(=O)N(Cc4cn(CC5CCCCC5)nn4)CCS3(=O)=O)cc2)cc1OC (stereo not drawn)	.	-23%	.	0	.	.
COc1ccccc1NC(=O)CCNS(=O)(=O)c1ccc2c(c1)CCN2C(=O)C1CC1	31%[59 µM]	.	-23%	.	19%[57 µM]	-5%
COc1ccccc1CNC(=O)c1ccc(CS(=O)(=O)c2c(Cl)cccc2Cl)o1	1%[59 µM]	.	-21%	.	16%	-14%
CC(=O)/C(N=Nc1ccc(SC(F)F)cc1)=C(\C)O	-32%	-21%	-16%	0	10%	-30%
Cc1ccnc(NC(c2ccsc2)c2ccc3ccc(C)nc3c2O)c1 (stereo not drawn)	-152%[59 µM]	3µM*	?	?	?	?
O=C(NC(=S)Nc1ccc(N2CCCCC2)cc1)c1cccs1	14µM*	-14%	35µM*	.	40µM*	14µM*
CCOc1ccc(Br)cc1S(=O)(=O)N1CCCN(C)CC1	50µM*	-10%	-11%	6	10%	-11%
CC(C)C(C(=O)NCC1CCCO1)N(C(=O)CNS(=O)(=O)c1ccccc1)c1ccc(F)cc1 (stereo not drawn)	33%	-2%	3%	-8	31%	11%
SMILES	G9a block	PLK1 PBD inh	JMJD2A Tudor inh	PI5P4K alpha inh	HP1b chromo inh	BAZ2B inh
COc1ccc(OCC(=O)Nc2ccc(-c3nc4cc(C)cc(C)c4o3)cc2)cc1	-10%[59 µM]	.	-19%	.	27%	-4%
CCc1ccc[n+](-c2[nH]c(=O)sc2/C=N/N=C(\N)[O-])c1	17%	3%	6%	-3	22%	-27%
CC(O)c1n(C)c(Cl)c[n+]1C (stereo not drawn)	11µM*	0%	?	8	9%	1%
N#Cc1ccc(OCC(=O)OCC(=O)N2CCc3ccccc32)cc1	.	-7%	.	9	.	.
O=c1[nH]nc(Cc2ccc(-c3cccc(Cl)c3)o2)c2ccccc12	?	-10%	-5%	2	43%	0%
Brc1ccc(OCc2nc(-c3ccccn3)n[nH]2)cc1	44%	-9%	40µM*	-3	30%	28µM*
COc1cc(OC)c(OC)cc1CN1CCN(C(=O)CC(C)C)CC1	18µM*	6%	1.6µM*	-5	?	?
CCC1CCCCN1C(=O)COc1ccc(N(C)S(=O)(=O)c2ccc(C)cc2)cc1 (stereo not drawn)	-10%	-3%	-19%	13	36%	-13%
CCCCCOC(=O)CSc1nc2c(c(=O)[nH]c(=O)n2C)n1CCc1ccccc1	13µM*	21µM*	8%	-10	-15%	-6%
COc1ccc(C=C2SC(=S)NC2=O)c(OC)c1OC	.	-23%	-32%	-64*	-8%	.
Cn1c(=O)c2c(nc(CN3CCc4ccccc4C3)n2Cc2ccccc2F)n(C)c1=O	18µM*	-12%	-27%	3	42%	-19%
CN(C)c1ccc(C(=O)N=c2sccn2C)cc1[N+](=O)[O-]	-4%	-11%	-15%	5	23%	-19%
O=C(/C=C/c1ccccc1)NC(NC(=S)Nc1cccc(Cl)c1)C(Cl)(Cl)Cl (stereo not drawn)	-28%	-29%	-8%[57.1 µM]	-16	48%	10%
COc1cc(OC)c(NS(=O)(=O)c2ccc3c(c2)CCCN3C(C)=O)cc1Cl	0%[59 µM]	.	-13%	.	24%[57 µM]	1%
O=C(Cc1ccc(-c2ccccc2)cc1)NCCS(=O)(=O)N1CCN(c2ccccc2)CC1	3%[59 µM]	.	-4%	.	10%[57 µM]	-2%
N[C@H](CO)C(=O)O	12µM*!	.	.	.	.	.
CCCCn1c2c(c(=N)c3ccccc31)CCC2	?	-3%	-5%	4	8%	-31%
COc1cc(/C=C2/NC(=O)NC2=O)cc(Br)c1OCc1ccc(C(=O)O)cc1	?	-13%	0%[11.4 µM]	8	30%	-33%
Oc1ccc(CCc2n[nH]c(=S)n2-c2ccc(F)cc2)cc1	6.3µM*	-8%	25µM*	-9	17%	-15%
CS(=O)(=O)NCCCNc1ccc(C(F)(F)F)cc1[N+](=O)[O-]	-21%	-4%	-14%	-1	9%	-33%
O=C(COc1ccc(Cl)cc1Cl)NCCN1CCCC1	.	-2%	.	0	.	.
COC(=O)c1ccc(NC(=O)CSc2nc(=O)cc(N)n2-c2ccccc2)cc1	-4%	27µM*	-26%	-1	7%	-12%

Screens from PubChem.
